The source made the active and inactive calls.
How the values were obtained:
[1] = test system: Plasmodium falciparum Sir2 (PF13_0152, Sir2A); assay: pfSir2 binders on small-molecule microarrays, primary screen, biochemical, small-molecule microarray, 635 nm fluorescence (AID 1098); details: small-molecule microarray binding, fluorescence 635 nm; higher = more signal;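 also: score merges spot fluorescence intensity with its signal-to-noise ratio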
[2] = small-molecule microarray binders of probe aDKK1, primary screen, biochemical, biotinylated probe, 635/667 nm fluorescence (AID 1099); details: higher = more signal;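 also: score merges 667nm spot fluorescence with signal to noise across triplicate slides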
[3] = small-molecule microarray binders of probe aCHRDL2, primary screen, biochemical, biotinylated probe, 635/667 nm fluorescence (AID 1100); details: higher = more signal
[4] = splicing luciferase reporter signal modulators, primary screen, spliceosome inhibition project, cell-based, HEK293, splice +/- reporter (AID 1101); details: luminescence, 24 h, higher = more signal, called active from +8 up or from −8 down;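 also: HEK293 cells carrying a splicing-competent luciferase reporter gene; test concentration not given here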
[5] = biological target: Fibroblast growth factor 10 (Homo sapiens) (UniProt O15520); assay: FGF10 binders on small-molecule microarrays, primary screen, biochemical, small-molecule microarray, 635 nm fluorescence (AID 1102); details: FGF10 binding, fluorescence 635 nm, higher = more signal
[6] = test system: glycogen synthase kinase-3 (GSK3A per assay name; protocol says GSK3B); assay: GSK3 binders on small-molecule microarrays, primary screen, biochemical, small-molecule microarray, 635 nm fluorescence, GSK3A (AID 1103); details: small-molecule microarray binding, fluorescence 635 nm; higher = more signal; also: the record names both GSK3A and GSK3B
[7] = biological target: Epidermal growth factor receptor (Homo sapiens) (UniProt P00533); assay: EGFR binders on small-molecule microarrays, primary screen, biochemical, small-molecule microarray, 635 nm fluorescence (AID 1104); details: EGFR binding, higher = more signal;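 also: score merges 667 nm emission intensity with spot signal to noise over triplicate slides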
[8] = biological target: Follistatin-related protein 3 (Homo sapiens) (UniProt O95633); assay: FSTL3 binders on small-molecule microarrays, primary screen, biochemical, small-molecule microarray, 635 nm fluorescence (AID 1105); details: FSTL3 binding, higher = more signal;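 also: score merges emission near 667 nm and signal to noise per printed spot across three slides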
[9] = biological target: Dickkopf-related protein 1 (Homo sapiens) (UniProt O94907); assay: DKK1 binders on small-molecule microarrays, primary screen, biochemical, small-molecule microarray, 635 nm fluorescence scan (AID 1106); details: DKK1 binding, higher = more signal;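 also: score merges emission near 667 nm with signal to noise over three replicate slides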
[10] = test system: Inhibin beta A chain (activin A); assay: INHBA (activin A) binders on microarrays, primary screen, biochemical, small-molecule microarray, 635 nm fluorescence scan (AID 1107); details: small-molecule microarray binding, higher = more signal;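 also: mouse activin A protein probed at 4.33 µg/mL on printed slides; score merges bound-protein fluorescence near 667 nm with spot signal-to-noise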
[11] = test system: Human papillomavirus type 1a protein E7 (residues 44-93); assay: HPV1a E7 fragment binders on microarrays, primary screen, biochemical, small-molecule microarray, residues 44-93, 635 nm fluorescence (AID 1108); details: small-molecule microarray binding, fluorescence 635 nm; higher = more signal;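 also: E7 fragment applied at 1 µg/mL in TBST for 1 h at 4 C; score combines spot fluorescence with its signal to noise ratio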
[12] = modulators of HCV replicon luciferase signal, primary screen, HCV replication inhibitor project, Huh7 cells, luciferase reporter (AID 1109); details: 48 h, higher = more signal;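 also: huh7 hepatoma cells harbouring a luciferase neomycin HCV replicon reporter; luciferase luminescence as measure of HCV replicon replication; test concentration not given here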
[13] = biological target: Left-right determination factor 2 (Homo sapiens) (UniProt O00292); assay: LEFTY2 binders on small-molecule microarrays, primary screen, biochemical, small-molecule microarray, 635 nm fluorescence scan (AID 1110); details: LEFTY2 binding, higher = more signal
[14] = biological target: Calmodulin-1 (Homo sapiens) (UniProt P0DP23); assay: CALM1 binders on microarrays, EGTA buffer, profiling panel, biochemical, small-molecule microarray, Cy5-labelled CALM1 (AID 1111); details: Cy5-CALM1 binding fluorescence, higher = more signal;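 also: labelled calmodulin applied in Tris saline Tween buffer holding calcium plus EGTA and DTT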
[15] = biological target: Calmodulin-1 (Homo sapiens) (UniProt P0DP23); assay: calcium-bound CALM1 binders on microarrays, profiling panel, artefact control for SMM control-protein annotation, biochemical, small-molecule microarray, Cy5-labelled CALM1, plus calcium (AID 1112); details: Cy5-CALM1 binding fluorescence, higher = more signal;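 also: score merges spot fluorescence with signal to noise from triplicate slides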
[16] = small-molecule microarray binders of probe aWnt5a, primary screen, biochemical, biotinylated probe, 635/667 nm fluorescence (AID 1113); details: higher = more signal;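 also: score merges 667 nm fluorescence intensity with signal-to-noise per printed feature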
[17] = small-molecule microarray binders of probe aShh, primary screen, biochemical, biotinylated probe, 635/667 nm fluorescence (AID 1114); details: higher = more signal;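 also: probe is biotin-labelled aShh protein from a stem cell growth factor screen; measures binding of labelled protein to compounds printed on the slide; score merges feature fluorescence at 667 nm with signal-to-noise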
[18] = small-molecule microarray binders of probe aNog, primary screen, biochemical, biotinylated probe, 635/667 nm fluorescence (AID 1115); details: higher = more signal;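 also: probe is biotinylated aNog protein used at 0.15 µg/mL for 1 h at 4 C; z-score combines 667 nm fluorescence of each spot with its signal to noise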
[19] = biological target: Torsin-1A-interacting protein 1 (Homo sapiens) (UniProt Q5JTV8); assay: LAP1 binders from COS7 cell lysate, primary screen, small-molecule microarray, 635/667 nm fluorescence (AID 1116); details: COS7-hLAP1 lysate binding, 635 nm fluorescence, higher = more signal
[20] = biological target: Alpha-bungarotoxin (Bungarus multicinctus) (UniProt P60615); assay: alpha-bungarotoxin binders on microarray, profiling panel, artefact control for SMM control protein annotation, biochemical, small-molecule microarray, Alexa647 label, 635/667 nm fluorescence (AID 1117); details: alpha-BTX-A647 binding fluorescence, higher = more signal
Chain of Alpha-bungarotoxin (Bungarus multicinctus) (P60615 whole entry, looked up): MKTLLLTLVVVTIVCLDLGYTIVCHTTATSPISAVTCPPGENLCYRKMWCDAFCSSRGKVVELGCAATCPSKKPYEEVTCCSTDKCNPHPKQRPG

Chain of Follistatin-related protein 3 (Homo sapiens) (O95633 whole entry, looked up): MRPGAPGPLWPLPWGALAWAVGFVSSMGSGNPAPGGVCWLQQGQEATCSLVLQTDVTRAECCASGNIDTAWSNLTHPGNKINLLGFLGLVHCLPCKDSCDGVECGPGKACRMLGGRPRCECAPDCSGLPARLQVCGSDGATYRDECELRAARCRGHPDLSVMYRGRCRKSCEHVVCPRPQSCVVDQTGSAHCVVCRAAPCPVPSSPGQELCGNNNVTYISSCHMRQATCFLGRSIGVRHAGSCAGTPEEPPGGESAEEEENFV
Chain of Dickkopf-related protein 1 (Homo sapiens) (O94907 whole entry, looked up): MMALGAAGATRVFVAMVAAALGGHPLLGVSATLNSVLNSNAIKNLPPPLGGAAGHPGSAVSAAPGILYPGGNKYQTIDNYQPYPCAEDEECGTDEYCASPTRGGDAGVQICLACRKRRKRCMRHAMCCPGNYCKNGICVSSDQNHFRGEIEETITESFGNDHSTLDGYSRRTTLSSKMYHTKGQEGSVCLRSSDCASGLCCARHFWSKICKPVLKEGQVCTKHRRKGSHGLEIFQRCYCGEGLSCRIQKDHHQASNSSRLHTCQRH
Chain of Epidermal growth factor receptor (Homo sapiens) (P00533 whole entry, looked up): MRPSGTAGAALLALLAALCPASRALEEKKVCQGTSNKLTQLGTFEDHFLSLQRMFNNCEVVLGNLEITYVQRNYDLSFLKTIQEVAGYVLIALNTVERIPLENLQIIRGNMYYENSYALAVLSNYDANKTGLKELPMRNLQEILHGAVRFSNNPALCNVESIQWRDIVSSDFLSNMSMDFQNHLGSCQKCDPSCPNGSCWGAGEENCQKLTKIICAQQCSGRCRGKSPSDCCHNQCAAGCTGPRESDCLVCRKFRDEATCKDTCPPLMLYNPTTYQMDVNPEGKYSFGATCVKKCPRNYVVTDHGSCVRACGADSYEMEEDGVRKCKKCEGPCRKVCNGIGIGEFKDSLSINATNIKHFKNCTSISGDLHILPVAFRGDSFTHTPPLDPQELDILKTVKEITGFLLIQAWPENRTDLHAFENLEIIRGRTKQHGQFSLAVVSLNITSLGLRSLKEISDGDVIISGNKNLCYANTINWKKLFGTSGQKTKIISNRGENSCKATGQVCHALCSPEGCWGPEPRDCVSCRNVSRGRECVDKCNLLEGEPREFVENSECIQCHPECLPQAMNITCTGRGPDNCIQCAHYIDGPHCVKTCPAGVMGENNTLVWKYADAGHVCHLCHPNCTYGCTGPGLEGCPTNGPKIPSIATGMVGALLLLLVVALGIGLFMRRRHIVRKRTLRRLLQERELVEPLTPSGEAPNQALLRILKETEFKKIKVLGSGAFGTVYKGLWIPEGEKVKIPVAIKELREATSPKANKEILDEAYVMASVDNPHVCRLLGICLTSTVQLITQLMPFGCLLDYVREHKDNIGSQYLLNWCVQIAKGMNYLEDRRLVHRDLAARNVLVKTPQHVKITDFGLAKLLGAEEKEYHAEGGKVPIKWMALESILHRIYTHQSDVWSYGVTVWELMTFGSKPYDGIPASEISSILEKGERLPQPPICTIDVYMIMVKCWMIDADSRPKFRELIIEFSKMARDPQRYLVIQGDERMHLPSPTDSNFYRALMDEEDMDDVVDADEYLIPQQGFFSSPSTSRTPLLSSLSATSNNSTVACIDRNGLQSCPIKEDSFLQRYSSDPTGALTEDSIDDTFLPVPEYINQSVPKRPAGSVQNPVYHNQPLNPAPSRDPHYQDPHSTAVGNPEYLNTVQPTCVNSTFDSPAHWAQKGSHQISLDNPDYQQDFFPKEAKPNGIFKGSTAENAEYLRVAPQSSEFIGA
Chain of Left-right determination factor 2 (Homo sapiens) (O00292 whole entry, looked up): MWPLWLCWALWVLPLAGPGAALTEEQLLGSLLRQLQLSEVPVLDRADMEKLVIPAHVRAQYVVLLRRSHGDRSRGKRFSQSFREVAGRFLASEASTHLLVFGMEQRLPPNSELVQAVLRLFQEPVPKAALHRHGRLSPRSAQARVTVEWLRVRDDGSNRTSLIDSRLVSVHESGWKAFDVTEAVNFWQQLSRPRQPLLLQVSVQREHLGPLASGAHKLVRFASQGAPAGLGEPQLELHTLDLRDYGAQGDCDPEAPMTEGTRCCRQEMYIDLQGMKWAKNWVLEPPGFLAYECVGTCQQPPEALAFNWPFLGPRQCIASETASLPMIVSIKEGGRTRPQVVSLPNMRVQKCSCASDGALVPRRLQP
Chain of Torsin-1A-interacting protein 1 (Homo sapiens) (Q5JTV8 whole entry, looked up): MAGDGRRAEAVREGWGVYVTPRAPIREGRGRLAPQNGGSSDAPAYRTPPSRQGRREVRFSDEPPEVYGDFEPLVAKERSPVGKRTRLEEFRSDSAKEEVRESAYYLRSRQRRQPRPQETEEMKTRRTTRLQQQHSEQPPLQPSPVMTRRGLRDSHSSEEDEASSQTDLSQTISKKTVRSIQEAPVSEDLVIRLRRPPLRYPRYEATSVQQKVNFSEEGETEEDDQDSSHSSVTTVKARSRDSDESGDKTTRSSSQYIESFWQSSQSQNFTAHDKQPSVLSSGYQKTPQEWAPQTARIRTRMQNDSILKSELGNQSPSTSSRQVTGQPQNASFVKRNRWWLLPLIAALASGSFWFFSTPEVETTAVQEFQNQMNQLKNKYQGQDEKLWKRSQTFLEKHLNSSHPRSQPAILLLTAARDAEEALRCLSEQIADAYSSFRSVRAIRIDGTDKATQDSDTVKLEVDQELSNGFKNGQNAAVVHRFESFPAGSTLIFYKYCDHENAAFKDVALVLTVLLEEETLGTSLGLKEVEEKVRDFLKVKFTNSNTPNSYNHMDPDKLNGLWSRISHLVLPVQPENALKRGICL
Chain of Fibroblast growth factor 10 (Homo sapiens) (O15520 whole entry, looked up): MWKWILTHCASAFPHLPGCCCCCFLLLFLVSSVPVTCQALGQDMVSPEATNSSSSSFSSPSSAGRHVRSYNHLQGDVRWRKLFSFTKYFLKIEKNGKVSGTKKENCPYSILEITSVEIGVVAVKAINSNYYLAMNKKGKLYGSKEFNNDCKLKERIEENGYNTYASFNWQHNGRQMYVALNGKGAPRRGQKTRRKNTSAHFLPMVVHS

Structure (SMILES)	composite z-score [1]	composite z-score [2]	composite z-score [3]	z-score [4]	composite z-score [5]	composite z-score [6]	composite z-score [7]	composite z-score [8]	composite z-score [9]	composite z-score [10]	composite z-score [11]	z-score [12]	composite z-score [13]	composite z-score [14]	composite z-score [15]	composite z-score [16]	composite z-score [17]	composite z-score [18]	composite z-score [19]	composite z-score [20]
O=C(c1ccccc1)N1C(=O)[C@]2(Cc3ccccc31)N=C(c1ccc(OCCCO)cc1)O[C@@H]2c1ccccc1	1.2	-0.0088	0.339	-0.936 (inactive)	1.42	1.31	0.0998	0.554	0.405	0.0538	1.44	-2.94	0.148	1.43	-0.165	-0.0758	0.108	-0.535	0.688	1.46
COc1ccc(CCNC(=O)[C@@]2(Sc3ccc(C)cc3)CC(=O)N(Cc3ccccc3C(F)(F)F)[C@@H]2c2ccc(CO)cc2I)cc1	1.09	-0.0552	1.08	-1.14 (inactive)	-1.06	-0.404	-1.24	-1.64	-1.14	0.67	0.497	-2.42	-1.5	0.138	0.14	-0.0792	-0.0849	0.924	0.357	1.73
COC(=O)C1=CC(CCCO)=CC(c2cccs2)N(C)C=C1C(=O)OC (stereo not given)	1.52	0.122	0.187	0.844 (inactive)	-0.604	-1.39	-0.904	0.0507	-0.442	0.788	0.0867	-1.31	-0.876	0.127	0.618	-0.0981	-0.165	-0.0879	0.044	0.498
C=CCNC(=O)[C@H]1[C@@H]2C(=O)O[C@@H](c3ccccc3)[C@@H](c3ccccc3)N2[C@@H](c2ccccc2OCCO)[C@]12C(=O)N(C(=O)OCCOC)c1ccc(C#CC3(O)CCCCCC3)cc12	1.32	-0.115	0.457	-0.725 (inactive)	1.13	0.562	0.383	0.502	-0.515	1.07	1.25	-2.88	0.371	1.09	0.647	-0.0239	0.176	-0.168	1.22	0.996
NC(=O)NCC#Cc1ccc2c(c1)[C@]1(C(=O)N2)[C@H](C(=O)N2CCN(c3ncccn3)CC2)[C@H]2C(=O)O[C@H](c3ccccc3)[C@H](c3ccccc3)N2[C@@H]1c1ccc(O)cc1	0.615	0.287	0.208	-0.534 (inactive)	1.21	-0.0752	0.755	1.41	0.704	-0.131	1.23	-0.437	0.728	0.313	-0.156	0.108	0.296	-0.524	0.498	0.677
CCCCCCc1nc(Cc2cc(OC)c(OC)c(OC)c2)cc2c1[Si](C(C)C)(C(C)C)OC2	0.209	-0.227	-0.623	-0.393 (inactive)	0.124	-0.195	0.192	0.494	0.5	0.881	-0.457	-1.96	0.186	-0.112	-0.302	-0.0462	-0.214	-0.174	-0.136	-0.0869
Cc1ccc(N2C(=O)c3ccccc3[C@@H](C(=O)NCCCN(C)C)[C@@H]2c2ccc(CO)cc2)nc1	0.451	1.51	0.824	-0.556 (inactive)	-0.514	-0.298	0.239	0.102	-0.06	-0.153	-0.48	0.234	-0.14	-0.571	-0.382	-0.22	-0.452	-0.577	1.29	0.14
CCCC[C@@H](O)C1=C(COC)C[C@H]2C(=O)N(C)C(=O)[C@H]2[C@H]1CO	0.0237	-0.491	-0.532	-0.857 (inactive)	0.0965	-0.0596	-0.0915	0.344	0.339	0.581	0.0944	-0.338	0.822	-0.419	-0.573	-0.0417	-0.138	-0.267	0.13	-0.165
CCCNC(=O)[C@@]1(Sc2ccc(C)cc2)CC(=O)N(C2Cc3ccccc3C2)[C@@H]1c1ccc(CO)cc1I	0.401	0.551	0.7	-0.272 (inactive)	-0.189	-0.0794	-0.172	-0.268	-0.236	1.04	1.08	-1.65	0.698	0.183	0.497	0.0932	-0.221	1.17	0.604	0.161
CCCCC[C@H]1OC[C@@]23C=C(Br)[C@@H](CC12)[C@@]1(CO1)C3=O (stereo not given in full)	-0.501	-0.323	-0.515	0.424 (inactive)	0.106	-0.0067	0.0985	-0.0915	0.103	0.0936	0.299	-2.3	0.058	-0.554	-1.31	-0.16	0.0796	-0.183	-0.574	-0.284
CCCCCCCCCCC(O)C1C=CC2C(=O)N(c3ccccc3)C(=O)C2N1Nc1ccc(C#N)cc1 (stereo not given)	0.905	0.44	1.09	1.08 (inactive)	1.06	1.02	0.17	0.788	-0.517	1.02	1.38	-1.57	-0.157	2.48	1.19	0.203	-0.164	-0.889	1.47	1.19
CCCCC(CC)C(O)C1C=CC2C(=O)N(C)C(=O)C2N1Nc1ccccc1 (stereo not given)	0.579	0.559	0.0302	1.48 (inactive)	0.304	0.598	-0.248	0.192	-0.0617	0.864	1.4	-0.813	-0.303	1.29	0.583	-0.0721	0.0181	0.558	0.466	1.34

From PubChem BioAssay
